Inconclusive results are not listed. Where a call stands in place of a potency, no number is given. Active and inactive are the calls of the source. Unless noted, calls follow the shape of the dose curve; as a rule, active = well fitted activation curve with a large enough effect in the main read-out, with a control signal flat (not every such curve was filed as active); inconclusive = small, poorly fitted or top-dose-only effect, or effect the other way, or a change in a side signal; inactive = flat fitted curve, though single readings scatter.
Target: 3',5'-cyclic-AMP phosphodiesterase 4B (Homo sapiens) (UniProt Q07343)
Experiment: qHTS Assay for Inhibitors of PDE-IV (AID 607)
Conditions: HEK293 ACTOne CNG channel cells, membrane potential fluorescence; series mostly up to 22.9 µM
Summary of the method: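 Live HEK293 cells with a modified cyclic nucleotide-gated (CNG) channel report intracellular cAMP via membrane-potential dye fluorescence (ex 535/em 590 nm). Endogenous PDE-IV was targeted. Compounds were tested at up to 22.9 uM final; RO 20-1724 100 uM served as control.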

3',5'-cyclic-AMP phosphodiesterase 4B (Homo sapiens), sequence (Q07343 whole entry, looked up): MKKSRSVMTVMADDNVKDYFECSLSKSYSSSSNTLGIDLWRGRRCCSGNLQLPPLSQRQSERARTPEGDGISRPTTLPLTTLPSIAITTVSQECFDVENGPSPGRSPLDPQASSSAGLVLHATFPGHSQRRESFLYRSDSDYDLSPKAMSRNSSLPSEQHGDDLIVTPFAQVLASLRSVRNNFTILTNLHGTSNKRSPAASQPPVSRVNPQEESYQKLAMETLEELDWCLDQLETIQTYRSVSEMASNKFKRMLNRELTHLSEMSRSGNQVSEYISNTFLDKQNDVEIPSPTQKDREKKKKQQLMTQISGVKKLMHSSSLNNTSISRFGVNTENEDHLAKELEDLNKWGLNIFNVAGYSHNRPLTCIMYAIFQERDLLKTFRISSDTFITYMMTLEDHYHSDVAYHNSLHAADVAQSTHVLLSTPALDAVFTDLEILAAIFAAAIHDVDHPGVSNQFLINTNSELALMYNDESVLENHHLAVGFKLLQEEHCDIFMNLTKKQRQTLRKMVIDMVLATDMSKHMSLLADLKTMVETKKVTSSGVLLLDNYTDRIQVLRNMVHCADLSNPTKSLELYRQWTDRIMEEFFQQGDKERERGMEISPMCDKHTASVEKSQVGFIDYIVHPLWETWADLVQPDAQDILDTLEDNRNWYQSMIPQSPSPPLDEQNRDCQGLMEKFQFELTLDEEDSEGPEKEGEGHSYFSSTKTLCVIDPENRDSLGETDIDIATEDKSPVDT

With COCCn1c(=O)c(-c2ccc(OC)cc2)nc2cnc(Nc3ccccc3)nc21 as the compound, how does the Potency read?
The Potency was “inactive”.

For CN(C)Cc1ccccc1-c1cncnc1Nc1ccc(F)cc1, which Potency is on record?
The Potency was “inactive”.

Which Potency does the source give for N#Cc1cccc(NC(=O)N2CC3(CCN(C(=O)c4cnccn4)CC3)C2)c1 here?
The Potency was “inactive”.

With COc1ccc(C(=O)N2CCC3(CCCN(c4ccc(-c5ccccc5)cc4)C3)CC2)cc1 as the compound, how does the Potency read?
Its Potency is “inactive”.

Which Potency does the source give for O=C(c1ccncc1)N1CCC[C@@]2(CCN(Cc3cc(C(F)(F)F)cc(C(F)(F)F)c3)C2)C1 here?
The Potency was “inactive”.

For N#Cc1ccc(CN2CCC3(CC2)CCN(C(=O)c2cnccn2)CC3)cc1, which Potency is on record?
The Potency was “inactive”.

For c1cncc(-c2nc(NCCN3CCOCC3)c3ccccc3n2)c1, which Potency is on record?
Its Potency is “inactive”.

For O=C(Oc1ccccc1)N1CCC[C@@]2(CCN(c3ccccc3)C2)C1, which Potency is on record?
The Potency was “inactive”.

Which Potency does the source give for CC(=O)N1CCC2(CC1)CCN(c1ccccc1)CC2 here?
The Potency was “inactive”.

With O=C(Oc1ccccc1)N1CCC2(CC1)CCN(c1ccccn1)CC2 as the compound, how does the Potency read?
The Potency was “inactive”.

With O=C(c1csnn1)N1CCC2(CCCN(c3ccccn3)C2)CC1 as the compound, how does the Potency read?
The Potency was “inactive”.

Which Potency does the source give for O=S(=O)(c1ccccc1)N1CCC2(CCCN(Cc3ccccc3)C2)CC1 here?
The Potency was “inactive”.

Which Potency does the source give for COc1ccc(C(=O)N2CCC3(CCCN(c4ccncc4)C3)CC2)cc1 here?
The Potency was “inactive”.

For O=C(c1ccncc1)N1CCC2(CCN(Cc3cc(C(F)(F)F)cc(C(F)(F)F)c3)CC2)CC1, which Potency is on record?
Its Potency is “inactive”.

With O=c1c(CCc2ccccc2)nc2cnc(Nc3ccccc3)nc2n1Cc1cccs1 as the compound, how does the Potency read?
The Potency was “inactive”.

For O=S(=O)(c1ccccc1)N1CCC2(CCCN(c3ccccc3)C2)CC1, which Potency is on record?
Its Potency is “inactive”.

For Cc1noc(C)c1C(=O)N1CCC2(CCCN(c3ccccn3)C2)CC1, which Potency is on record?
Its Potency is “inactive”.

Which Potency does the source give for Cn1cccc1C(=O)N1CCC2(CCCN(Cc3nccs3)C2)CC1 here?
Its Potency is “inactive”.

With O=C(c1ccco1)N1CCC2(CCN(Cc3cc(C(F)(F)F)cc(C(F)(F)F)c3)CC2)CC1 as the compound, how does the Potency read?
The Potency was “inactive”.

Which Potency does the source give for Cn1cccc1C(=O)N1CCC2(CCCN(C(=O)Nc3cccc(C#N)c3)C2)CC1 here?
Its Potency is “inactive”.

With CC(=O)N1CCC2(CCN(Cc3ccc(C#N)cc3)CC2)CC1 as the compound, how does the Potency read?
Its Potency is “inactive”.

Which Potency does the source give for O=C(c1ccncc1)N1CCC2(CCCN(c3ncccn3)C2)CC1 here?
The Potency was “inactive”.

For O=C(c1cnccn1)N1CCC2(CCCN(c3ccncc3)C2)CC1, which Potency is on record?
Its Potency is “inactive”.

Which Potency does the source give for N#CCCn1c(=O)c(-c2cccs2)nc2cnc(Oc3ccccc3)nc21 here?
The Potency was “inactive”.

For O=C(c1cccc(F)c1)N1CCC2(CC1)CCN(c1ccccn1)CC2, which Potency is on record?
The Potency was “inactive”.

For O=C(Nc1cccc(F)c1)N1CC2(CCN(C(=O)c3ccncc3)CC2)C1, which Potency is on record?
Its Potency is “inactive”.

For O=C(c1ccco1)N1CCC2(CC1)CCN(c1ccccn1)CC2, which Potency is on record?
Its Potency is “inactive”.

With O=C(c1cccc(F)c1)N1CCC2(CCCN(c3ccccc3)C2)CC1 as the compound, how does the Potency read?
The Potency was “inactive”.

For O=S(=O)(c1ccccc1)N1CCC2(CCCN(c3ccncc3)C2)CC1, which Potency is on record?
The Potency was “inactive”.

Target: Cytochrome P450 3A4 (Homo sapiens) (UniProt P08684)
Experiment: qHTS Assay for Inhibitors and Substrates of Cytochrome P450 3A4 (AID 884; active = well fitted curve in the direction sought with a large enough effect; an effect the other way counts as inactive or inconclusive; also: nearly all actives have a fitted effect of over 50% in size; also: potency is read from the fitted curve at half-maximal effect)
Conditions: recombinant CYP3A4, Luciferin-PPXE luminescence; series mostly up to 57.1 µM
Summary of the method: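 Luminescent readout of luciferin produced by CYP3A4 (20 nM) dealkylation of Luciferin-PPXE, 25 uM (its KM). NADPH-driven reaction ran 60 min at RT after 10 min compound preincubation; data scaled to 57 uM ketoconazole as 100% inhibition.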

Cytochrome P450 3A4 (Homo sapiens), sequence (P08684 whole entry, looked up): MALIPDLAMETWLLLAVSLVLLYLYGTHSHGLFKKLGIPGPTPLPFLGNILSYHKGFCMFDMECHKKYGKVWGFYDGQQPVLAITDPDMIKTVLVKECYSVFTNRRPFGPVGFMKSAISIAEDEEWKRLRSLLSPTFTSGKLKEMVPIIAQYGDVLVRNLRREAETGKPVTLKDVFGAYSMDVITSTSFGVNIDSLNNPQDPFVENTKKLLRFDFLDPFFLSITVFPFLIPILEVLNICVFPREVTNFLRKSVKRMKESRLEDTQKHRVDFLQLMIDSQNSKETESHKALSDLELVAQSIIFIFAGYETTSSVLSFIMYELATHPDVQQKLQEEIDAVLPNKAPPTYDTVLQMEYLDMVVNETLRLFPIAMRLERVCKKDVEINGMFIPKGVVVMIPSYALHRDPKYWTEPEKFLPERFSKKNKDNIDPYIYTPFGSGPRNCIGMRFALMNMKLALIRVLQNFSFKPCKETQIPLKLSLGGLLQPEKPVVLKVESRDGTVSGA

With Cn1cccc1C(=O)N1CCC[C@@]2(CCN(c3cccc(-c4ccccc4)c3)C2)C1 as the compound, how does the Potency read?
Its Potency is 7.94 µM (active).

Which Potency does the source give for O=C(Oc1ccccc1)N1CCC2(CC1)CCN(c1ccccn1)CC2 here?
The Potency was “inactive”.

For O=S(=O)(c1ccccc1)N1CCC2(CCCN(c3ccccc3)C2)CC1, which Potency is on record?
The Potency was 3.98 µM (active).

With O=C(c1cccc(F)c1)N1CCC2(CC1)CCN(c1ccccn1)CC2 as the compound, how does the Potency read?
The Potency was “inactive”.

For O=C(c1ccco1)N1CCC2(CC1)CCN(c1ccccn1)CC2, which Potency is on record?
Its Potency is “inactive”.

Target: Cytochrome P450 3A4 (Homo sapiens) (UniProt P08684)
Experiment: qHTS Assay for Activators of Cytochrome P450 3A4 (AID 885; active = well fitted curve in the direction sought with a large enough effect; an effect the other way counts as inactive or inconclusive; also: nearly all actives have a fitted effect of over 65% in size; also: potency is read from the fitted curve at half-maximal effect)
Conditions: recombinant CYP3A4, Luciferin-PPXE luminescence, 60 min; series mostly up to 57.1 µM
Summary of the method: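 Using 20nM recombinant human CYP3A4 in potassium phosphate (200mM), substrate Luciferin-PPXE at 25uM, luminescent luciferin detection followed a 60-min RT NADPH reaction; data scaled to 57 uM ketoconazole.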

Which Potency does the source give for Cn1cccc1C(=O)N1CCC[C@@]2(CCN(c3cccc(-c4ccccc4)c3)C2)C1 here?
Its Potency is “inactive”.

Which Potency does the source give for c1cncc(-c2nc(NCCN3CCOCC3)c3ccccc3n2)c1 here?
The Potency was “inactive”.

Which Potency does the source give for O=C(Nc1cccc(F)c1)N1CCC2(CC1)CCN(C(=O)c1ccncc1)CC2 here?
The Potency was “inactive”.

Which Potency does the source give for O=S(=O)(c1ccccc1)N1CCC2(CCCN(c3ccccc3)C2)CC1 here?
The Potency was “inactive”.

For Cc1noc(C)c1C(=O)N1CCC2(CCCN(c3ccccn3)C2)CC1, which Potency is on record?
Its Potency is “inactive”.

Which Potency does the source give for O=C(c1cccc(F)c1)N1CCC2(CC1)CCN(c1ccccn1)CC2 here?
Its Potency is 3.16 µM (active).

Which Potency does the source give for COCCn1c(=O)c(-c2cccs2)nc2cnc(OCc3ccccc3)nc21 here?
Its Potency is “inactive”.

Which Potency does the source give for O=C(c1cccc(F)c1)N1CCC2(CCCN(c3ccccc3)C2)CC1 here?
The Potency was “inactive”.

Target: Cytochrome P450 2C19 (Homo sapiens) (UniProt P33261)
Experiment: qHTS Assay for Inhibitors and Substrates of Cytochrome P450 2C19 (AID 899; active = well fitted curve in the direction sought with a large enough effect; an effect the other way counts as inactive or inconclusive; also: nearly all actives have a fitted effect of over 60% in size; also: potency is read from the fitted curve at half-maximal effect)
Conditions: recombinant CYP2C19, luciferin-H EGE luminescence; series mostly up to 57.1 µM
Summary of the method: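 Reactions contain 5nM enzyme, 10uM Luciferin-H EGE (KM) and 50mM KPO4; compound preincubates 10 min at 37C, NADPH regeneration starts turnover for 60 min. Luminescence after detection reagent gives activity.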

Cytochrome P450 2C19 (Homo sapiens), sequence (P33261 whole entry, looked up): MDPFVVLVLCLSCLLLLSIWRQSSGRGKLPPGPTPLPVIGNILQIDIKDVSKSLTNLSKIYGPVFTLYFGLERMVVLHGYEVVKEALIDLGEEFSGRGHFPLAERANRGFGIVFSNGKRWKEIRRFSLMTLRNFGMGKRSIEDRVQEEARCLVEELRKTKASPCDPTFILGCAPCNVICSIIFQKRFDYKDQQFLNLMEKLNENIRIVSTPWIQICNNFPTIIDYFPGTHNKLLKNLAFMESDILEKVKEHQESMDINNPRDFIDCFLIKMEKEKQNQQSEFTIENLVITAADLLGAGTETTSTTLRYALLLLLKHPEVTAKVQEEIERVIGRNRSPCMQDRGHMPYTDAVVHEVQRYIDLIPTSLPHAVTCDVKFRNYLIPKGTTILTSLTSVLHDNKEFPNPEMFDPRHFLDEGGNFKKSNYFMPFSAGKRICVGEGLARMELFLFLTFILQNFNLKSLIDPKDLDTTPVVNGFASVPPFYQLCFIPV

For O=S(=O)(c1ccccc1)N1CCC2(CCCN(c3ccccc3)C2)CC1, which Potency is on record?
Its Potency is 1.58 µM (active).

Which Potency does the source give for O=C(Nc1cccc(F)c1)N1CC2(CCN(C(=O)c3ccncc3)CC2)C1 here?
The Potency was “inactive”.

For O=C(c1cccc(F)c1)N1CCC2(CCCN(c3ccccc3)C2)CC1, which Potency is on record?
Its Potency is 5.01 µM (active).

Tested on: not listed separately
Experiment: qHTS Assay for Identification of Small Molecule Agonists for Hypoxia Response Element Signaling Pathway (AID 914; active = well fitted activation curve with a large enough effect in the signal ratio, with a control signal flat, not every such curve was filed as active; the % refers to the signal ratio)
Conditions: ME-180 (cervical carcinoma) HRE-bla reporter, beta-lactamase ratio, CoCl2, 17 h; activation: hits give high values
Summary of the method: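 HRE-bla ME-180 assay for agonist-like enhancement of an EC50 CoCl2 stimulus: 17 h at 37 degrees Celsius, CCF4 for 2.5 h, ratiometric 460/530 nm signal converted to %Activity and fitted to AC50.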

For CC(=O)N1CCC2(CC1)CCN(c1ccccc1)CC2, which activation is on record?
Its activation is -2.78% (inactive).

Which activation does the source give for Cc1cccc(CNc2cc(-c3ccccc3C)ncn2)c1 here?
The activation was 16.7% (inactive).

For O=C(c1ccco1)N1CCC2(CCN(Cc3cc(C(F)(F)F)cc(C(F)(F)F)c3)CC2)CC1, which activation is on record?
The activation was -7.14% (inactive).

Which activation does the source give for O=C(c1cccc(F)c1)N1CCC2(CCCN(c3ccccc3)C2)CC1 here?
Its activation is -3.27% (inactive).

Tested on: not listed separately
Experiment: Confirmation and Secondary Assay for Modulators of Hemoglobin Beta Chain Splicing at IVS2 705 locus (AID 930; active = well fitted curve in the direction sought with a large enough effect; an effect the other way counts as inactive or inconclusive;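 also: HeLa cells stably expressing the EGFP-705 splicing reporter; GFP fluorescence per well restored by corrected splicing of the IVS2-705 intron in EGFP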)
Conditions: HeLa EGFP-705 splicing reporter, GFP fluorescence, 48 h; series mostly up to 38.3 µM
Summary of the method: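 HeLa IVS2-705 EGFP reporter cells, 500/well, compound 2 d at 37C; correct splicing yields fluorescent EGFP. Control: 500 nM antisense PNA. Read-out: total peak GFP intensity.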

With CN(C)Cc1ccccc1-c1cncnc1Nc1ccc(F)cc1 as the compound, how does the outcome read?
Its outcome is “inactive”.

For c1cncc(-c2nc(NCCN3CCOCC3)c3ccccc3n2)c1, which outcome is on record?
The outcome was “inactive”.

With Cc1cccc(CNc2cc(-c3ccccc3C)ncn2)c1 as the compound, how does the outcome read?
Its outcome is “inactive”.

From PubChem BioAssay (NCATS)
